FXN GAA850 act: increases GAA850 frataxin promoter reporter activity | HEK293 lucGAA850 FXN promoter luciferase reporter, 24 h; percent of 10 µM SAHA response | activation, % at 6 µM | actives 0.56% (n = 360,000);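 active means activation above the average of all compounds screened plus 3 SD, cutoff fixed separately per campaign, cut at about 7.5% in these data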;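 further: 0% = DMSO wells and 100% = 10 µM SAHA wells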
SMARCA2 activ: SMARCA2 function activation, primary screen; MG213 cells, MMTV-luciferase reporter, dexamethasone, overnight; activation, % at 9.1 µM; actives 1% (n = 370,000); AID 652017; in the data active means activation above about 7.8%;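 further: 0% = vehicle wells and 100% = reference activator wells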
Cardio protect: protects H9c2 cardiomyocytes from peroxide injury | protection from H2O2 cell death, % at 20 µM | actives 0.63% (n = 360,000) | AID 588492 | H2O2 injury protection, ATPLite, 2 h;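 active means compounds giving at least 50% protection of heart cells from peroxide-induced death in the single-dose screen, raw or plate-pattern-corrected value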;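 further: 0% = DMSO wells with peroxide and 100% = DMSO wells without peroxide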
Gli-Sufu block: antagonists of Gli-Sufu signaling; Sufu-KO-LIGHT fibroblasts, Gli luciferase reporter luminescence; inhibition, % at 5 µM; actives 0.74% (n = 340,000); AID 588413;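 active means inhibition above about 55%, limit read from the data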;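 further: 0% = DMSO-treated cells and 100% = wells with medium but no cells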
GalR3 antagonist: human GalR3 antagonism; O60755; HEK293 GalR3-CNG cAMP membrane potential fluorescence; galR3 body fused to GalR1 C-terminus; inhibition, % at 3 µM; actives 0.44% (n = 360,000);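 active means inhibition above the screen-wide average plus 3 SD, cut at about 13% in these data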;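 further: forskolin and galanin both at EC90 stimulate the cells; cAMP rise reported by CNG channel membrane potential dye signal; 0% = forskolin plus galanin with DMSO and 100% = forskolin alone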
Target sequence (O60755 1-299 limits assumed): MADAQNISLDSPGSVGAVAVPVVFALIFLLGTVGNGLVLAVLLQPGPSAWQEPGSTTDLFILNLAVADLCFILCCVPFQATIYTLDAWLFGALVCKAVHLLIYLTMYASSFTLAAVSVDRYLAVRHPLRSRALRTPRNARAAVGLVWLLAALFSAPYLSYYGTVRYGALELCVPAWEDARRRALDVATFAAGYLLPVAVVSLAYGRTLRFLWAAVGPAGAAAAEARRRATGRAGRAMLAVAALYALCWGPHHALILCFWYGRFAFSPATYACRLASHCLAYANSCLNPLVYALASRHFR
COUP-TFII inh: blocks human COUP-TFII nuclear receptor; P24468; HEK293T NGFI-A luciferase reporter, luminescence; inhibition, % at 8.6 µM; actives 0.7% (n = 370,000); AID 686940;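 active means inhibition above a per-plate cutoff, mean inhibition of test wells between control levels plus 3 SD, cut at about 38% in these data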;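 further: cells cotransfected with COUP-TFII expression vector driving the NGFI-A reporter; 0% = median of COUP-TF2 test wells and 100% = reporter-only cells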
GAA30 counter: counter-screen for GAA850 frataxin promoter activators: GAA30 promoter activation. shares compounds with FXN GAA850 act. HEK293 lucGAA30 FXN promoter luciferase, 24 h; DMSO = 0%, 5 µM ipriflavone = 100%. activation, % at 6 µM. actives 66% (n = 1,900). AID 588350;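 active means mean activation above the mean of solvent-only control wells plus 3 SD, cut at about 22% in these data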;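 further: counterscreen of GAA850 promoter hits where activity marks nonselective or luminescence artifacts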
FXN GAA850 conf: confirmation of GAA850 frataxin (FXN) promoter activators; shares compounds with FXN GAA850 act; HEK293 lucGAA850 FXN promoter luciferase reporter, 24 h; 100% = activation by SAHA; activation, % at 6 µM; actives 86% (n = 1,900);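 active means mean activation above a set limit taken from the primary screen, cut at about 8% in these data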;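 further: 0% = DMSO wells and 100% = 10 µM SAHA wells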
Numbers without * were called inactive. An excerpt weighted towards active compounds, which were near 3.4% of everything screened.

CN(Cc1ccccc1)c1nc(N)c([N+](=O)[O-])c(NCc2ccccc2)n1 was read as FXN GAA850 act 7.7*, SMARCA2 activ -2.6, Cardio protect -6.7, Gli-Sufu block 8.7, GalR3 antagonist -10.2, COUP-TFII inh -13.6, GAA30 counter 34.7* and FXN GAA850 conf 11.6*.
`COc1ccc(C(C)(C)C)cc1NC(=O)c1cc(S(=O)(=O)N(C)C)ccc1N1CCCC1` gave FXN GAA850 act 14.9*, SMARCA2 activ -4.5, Cardio protect -4.4, Gli-Sufu block 10.8, GalR3 antagonist -1.9, COUP-TFII inh 8.8, GAA30 counter -3.1 and FXN GAA850 conf 9.3*.
Screening COc1ccc(CCNS(=O)(=O)c2csc(C(N)=O)c2)cc1OC returned FXN GAA850 act 0.4, SMARCA2 activ -4.1, Cardio protect 0.5, Gli-Sufu block -9.1, GalR3 antagonist 3.0 and COUP-TFII inh 2.4.
`O=C(c1ccccc1)C1CCN(C(=O)c2cccs2)CC1` gave FXN GAA850 act -0.6, SMARCA2 activ -6.8, Cardio protect -6.8, Gli-Sufu block 3.3, GalR3 antagonist -2.5 and COUP-TFII inh 10.8.
Screening O=C(Nc1cccc(Cl)c1)c1ccccc1 returned FXN GAA850 act 7.7*, SMARCA2 activ 2.8, Cardio protect -10.0, Gli-Sufu block -26.4, GalR3 antagonist 0.1, COUP-TFII inh -69.1, GAA30 counter 75.9* and FXN GAA850 conf 20.1*.
Screening COc1cc(CNc2ccc3[nH]c(=O)[nH]c3c2)ccc1OCc1ccccc1Cl returned FXN GAA850 act 7.9*, SMARCA2 activ 1.0, Cardio protect 3.9, Gli-Sufu block 2.7, GalR3 antagonist -7.5, COUP-TFII inh 2.1, GAA30 counter 35.7* and FXN GAA850 conf 20.4*.
`C=CCn1c2ccccc2c(=O)c2cc(C#CC[C@@H](C)O)ccc21` gave FXN GAA850 act 11.3*, SMARCA2 activ 6.7, Cardio protect -9.4, Gli-Sufu block -50.9, GalR3 antagonist -5.8, COUP-TFII inh -24.9, GAA30 counter 127.4* and FXN GAA850 conf 44.3*.
CSc1nsc(SCC(=O)Nc2cccc(C(C)=O)c2)n1 was read as FXN GAA850 act 0.3, SMARCA2 activ 0.7, Cardio protect 1.4, Gli-Sufu block 0.1, GalR3 antagonist -2.2 and COUP-TFII inh 18.2.
Screening c1cncc(CNc2cccc(-c3nc4ccccc4[nH]3)c2)c1 returned FXN GAA850 act 8.5*, SMARCA2 activ 4.8, Cardio protect -9.3, Gli-Sufu block -49.3, GalR3 antagonist -3.4, COUP-TFII inh -19.1, GAA30 counter 89.3* and FXN GAA850 conf 28.1*.
CCOC(=O)C(CC)n1cnc2c(nnn2-c2ccc(F)cc2)c1=O (centres undefined) was read as FXN GAA850 act 19.0*, SMARCA2 activ -0.6, Cardio protect 2.3, Gli-Sufu block 1.2, COUP-TFII inh -38.6, GAA30 counter 2.1 and FXN GAA850 conf 4.0.
For COc1ccc(-c2csc(-c3cccnc3)n2)cc1C the results were FXN GAA850 act 9.5*, SMARCA2 activ 2.5, Cardio protect -1.6, Gli-Sufu block -67.9, GalR3 antagonist -2.8, COUP-TFII inh -7.7, GAA30 counter 88.2* and FXN GAA850 conf 32.4*.
Screening CCOc1ccc(S(=O)(=O)Nc2ccccc2C(=O)Nc2ccccc2N2CCOCC2)cc1 returned FXN GAA850 act 8.3*, SMARCA2 activ -0.7, Cardio protect -4.1, Gli-Sufu block 11.1, GalR3 antagonist 0.7, COUP-TFII inh -1.6, GAA30 counter 18.7 and FXN GAA850 conf 10.9*.
CCc1nn(C(CC)C(=O)NCCc2ccc(OC)cc2OC)c(=O)c2cc3occc3n12 (centres undefined) was read as FXN GAA850 act 10.1*, SMARCA2 activ -1.5, Cardio protect -2.7, Gli-Sufu block -16.6, GalR3 antagonist -8.4, COUP-TFII inh -10.7, GAA30 counter 12.7 and FXN GAA850 conf 9.5*.
Screening O=C(CCn1cccc(C(F)(F)F)c1=O)Nc1cccc(C(F)(F)F)c1 returned FXN GAA850 act 1.1, SMARCA2 activ -4.5, Cardio protect -5.8, Gli-Sufu block -7.0, GalR3 antagonist 0.2 and COUP-TFII inh 1.6.
For CON(C)c1nc(OCCNC(=O)OCc2ccc(Cl)cc2C)nc(N(C)C)n1 the results were FXN GAA850 act 11.9*, SMARCA2 activ -4.0, Cardio protect -1.0, Gli-Sufu block 1.1, GalR3 antagonist -1.4, COUP-TFII inh 24.1, GAA30 counter 20.5 and FXN GAA850 conf 6.2.
CCSc1nc2c(c(=O)[nH]c(=O)n2C)n1Cc1ccc(Cl)cc1 was read as FXN GAA850 act 7.6*, SMARCA2 activ 0.9, Cardio protect -9.0, Gli-Sufu block 4.3, GalR3 antagonist 3.2, COUP-TFII inh -1.0, GAA30 counter 22.9* and FXN GAA850 conf 17.7*.
For CCn1c(O)c(/C=C2\C=Nc3ccccc32)sc1=Nc1ccccc1 the results were FXN GAA850 act 12.7*, SMARCA2 activ 2.5, Cardio protect -13.2, Gli-Sufu block -24.5, GalR3 antagonist -8.2, COUP-TFII inh -11.0, GAA30 counter 60.0* and FXN GAA850 conf 27.1*.
Screening CSc1ccc(NC(=O)NCc2ccccc2)cc1 returned FXN GAA850 act 5.6, SMARCA2 activ 4.9, Cardio protect -2.1, Gli-Sufu block -8.5, GalR3 antagonist -6.2 and COUP-TFII inh -36.2.
`COc1ccc(N(CC(=O)NCc2ccc3c(c2)OCO3)S(=O)(=O)c2ccc(O)c(C(=O)O)c2)cc1` gave FXN GAA850 act 1.0, SMARCA2 activ -1.1, Cardio protect -9.1, Gli-Sufu block -2.6, GalR3 antagonist -4.4 and COUP-TFII inh 0.6.
For Cc1ccc(C(=O)Nc2cnc3ccccn3c2=O)cc1 the results were FXN GAA850 act 8.3*, SMARCA2 activ 6.7, Cardio protect -4.0, Gli-Sufu block -45.5, GalR3 antagonist -6.5, COUP-TFII inh -22.4, GAA30 counter 100.3* and FXN GAA850 conf 30.8*.
For C/C(=N/NC(=O)c1ccco1)c1ccc(NC(=O)c2ccc(F)cc2)cc1 the results were FXN GAA850 act 2.0, SMARCA2 activ 2.9, Cardio protect 4.1, Gli-Sufu block -54.6, GalR3 antagonist 10.7 and COUP-TFII inh -59.8.
COC(=O)c1cn(C(=O)c2cc(Br)ccc2Cl)c2ccccc12 was read as FXN GAA850 act 0.1, SMARCA2 activ -1.1, Cardio protect -8.6, Gli-Sufu block -0.6, GalR3 antagonist -9.0 and COUP-TFII inh -5.2.
Screening O=C(/C=C/[C@H]1O[C@@H](n2cnc3c(NC(=O)c4ccccc4)ncnc32)[C@H](O)[C@@H]1O)NCC1CCCCC1 returned SMARCA2 activ -0.3, Cardio protect -15.0, GalR3 antagonist -4.3 and COUP-TFII inh -1.9.
